Where “and” joins values, the source holds several entries; their conditions need not be identical. Equal entries are not always repeated. Inconclusive results are not listed. A number with no mark means an inactive call. Calls of active or inactive are those of the source. Calls come from the whole dose curve; as a rule, active = well fitted cell-killing curve with a large enough effect in the repeat runs; inconclusive = weak or mixed curves, or effect the other way; inactive = flat fitted curve, though single readings scatter.
assay: cAMP Responsive Elements (CRE) small molecule antagonists, cell-based qHTS assay: qHTS cell viability counter screen (AID 2060913); conditions: CRE-bla HEK293T viability, CellTiter-Glo luminescence, 5 h; series mostly up to 92.4 µM; viability change, negative = cytotoxic: at the top concentration; note: nearly all actives have a fitted effect of over 40% in size
Summary of the method: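 HEK293T CRE-bla, 2,000 cells/well, 18 h preincubation; cpd in DMSO + NKH477 0.25 uM final, 3 h 37 C/5% CO2; LiveBLAzer 2 h RT, then CellTiter-Glo 30 min RT, luminescence.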
% is set by controls: 0 for no effect and ±100 for the full control effect; potency is the fitted concentration of half-maximal effect.

Compound	viability change, negative = cytotoxic	Potency
CCCCCCCc1ccc(O)cc1	-5.77%	
C[C@]12CC[C@H]3[C@@H](CCC4=CC(=O)CC[C@@H]43)[C@@H]1CC[C@@H]2OC(=O)CCC1CCCCC1	0.477% [at 42.5 µM]	
Oc1ccc(I)cc1	-6.9%	
CCC[CH2][Sn]([Cl])([CH2]CCC)[CH2]CCC		3.86 µM (active) and 7.7 µM (active)
Brc1ccc(Oc2cc(Br)c(Br)cc2Br)c(Br)c1		inactive
O=C(O)C(F)(F)C(F)(F)C(F)(F)C(F)(F)C(F)(F)C(F)(F)C(F)(F)C(F)(F)F	6.62%	
O=C(Nc1ccc(F)cc1F)c1cccnc1Oc1cccc(C(F)(F)F)c1	-1.94%	
O=[N+]([O-])c1c(Cl)c(Cl)cc(Cl)c1Cl	0.21%	
Cl[C@H]1OCCO[C@@H]1Cl		inactive
CCOc1cc(Oc2ccc(C(F)(F)F)cc2Cl)ccc1[N+](=O)[O-]		inactive
COP(=S)(OC)Oc1ccc([N+](=O)[O-])cc1Cl	-10.6%	
NS(=O)(=O)C(F)(F)C(F)(F)C(F)(F)C(F)(F)C(F)(F)C(F)(F)C(F)(F)C(F)(F)F	-4.78%	
O=C(Nc1ccccc1)Nc1cnns1	-10.4%	
Cc1cccc(C)c1NC1=NCCCS1	-1.78% [at 42.5 µM]	
[F][Sn]([c]1ccccc1)([c]1ccccc1)[c]1ccccc1		5.45 µM (active)
Clc1ccc(C(c2ccccc2Cl)C(Cl)(Cl)Cl)cc1 (stereo not given)	-19.3%	
COc1ccc(OC)c(C=O)c1	12%	
[Cl][Sn]([c]1ccccc1)([c]1ccccc1)[c]1ccccc1		2.59 µM (active)
Clc1ccc2ccccc2c1	-5.1%	
O=C(O)CCCOc1ccc(Cl)cc1Cl		inactive

Compound	viability change, negative = cytotoxic	Potency
CC(C)NCC(O)c1ccc(N)c(C#N)c1 (stereo not given)	-2.64% [at 42.5 µM]	
Cl		inactive
CNCC(=O)c1ccc(O)c(O)c1	5.69% [at 42.5 µM]	
CO/C=C(/C(=O)OC)c1ccccc1Oc1cc(Oc2ccccc2C#N)ncn1		65.2 µM (active)
CC(C)Nc1ccc(Nc2ccccc2)cc1		50.8 µM (active)
CC(C)C1(C)N=C(c2nc3ccccc3cc2C(=O)O)NC1=O (stereo not given)		inactive
O=[N+]([O-])c1cc(C(F)(F)F)cc([N+](=O)[O-])c1Cl	-8.62%	
CCCCOC(=O)[C@@H](C)Oc1ccc(Oc2ccc(C#N)cc2F)cc1	-3.37%	
OC(O)C(Cl)(Cl)Cl		inactive
[Hg+2].[I-].[I-]		54.5 µM (active)
C/C(=C\c1ccccc1)[N+](=O)[O-]	5.08%	
ClC1=C(Cl)[C@]2(Cl)[C@@H]3[C@H]4C[C@H]([C@@H]5O[C@H]45)[C@@H]3[C@@]1(Cl)C2(Cl)Cl	-11.9%	
Fc1cc(Br)ccc1CBr	-4.96% [at 42.5 µM]	
CC1(C)CC/C(=C/c2ccc(Cl)cc2)C1(O)Cn1cncn1 (stereo not given)	0.26%	
c1ccc2c(c1)oc1ccccc12		inactive
C=CCN1CC[C@]23c4c5ccc(O)c4O[C@H]2C(=O)CC[C@@]3(O)[C@H]1C5	7.51% [at 42.5 µM]	
CN1[C@@H]2CC[C@H]1CC(O)C2 (stereo not given in full)	3.25%	
C=CC(=O)OC	2.63%	
CC(C)[N+](=O)[O-]	8.99%	
Nc1ccc([N+](=O)[O-])cc1N		inactive

From PubChem BioAssay (Tox21)
